Source: PubChem (National Center for Advancing Translational Sciences (NCATS))
CtBP-E1A blk = qHTS Assay for Inhibitors of the CtBP/E1A Interaction; AlphaScreen GST-E1A/His-CtBP binding, 1536-well; hits give low values; activity change, % (test concentration not listed); actives 0.49% (n = 340,000); AID 651724, 2012; in the data active means activity change below about -65%; inconclusive means mostly about -30% to -63%; further: on the % scale 0 is the no-effect control and ±100 the full control effect
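AlphaScreen with 125 nM GST-E1A and 125 nM His-CtBP (5X stocks) in Tris pH 8.0, 300 mM NaCl, BSA, Tween 20, TCEP. Compounds preincubated 2 h at 37 deg C, then glutathione donor/nickel acceptor beads added for 1 h at 37 deg C in dark.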
HP1b binding inh = HTS for Inhibitors of HP1-beta Chromodomain Interactions with Methylated Histone Tails; actives 0.56% (n = 390,000); Potency, µM (series often up to 114 µM), for the others: at the top dose activity change, negative = inhibition, hits mostly inhibitors; AID 540317, 2011; AlphaScreen HP1-beta / biotin-H3K9me3 peptide binding; further: potency means the concentration at half of the fitted maximal effect; nearly all actives have a fitted effect of over 70% in size
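AlphaScreen: HP1-beta (50 nM) preformed 30 min with biotin-H3(1-18)K9me3 peptide (50 nM) in PBS pH 7.4, 0.01% Tween-20. Compound added for 30 min at RT, then streptavidin donor/nickel chelate acceptor beads (10 ug/mL) for 30 min.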
Six1-Eya2 inh = qHTS Assay for Inhibitors of the Six1/Eya2 Interaction | Homeobox protein SIX1 (Homo sapiens) + Protein phosphatase EYA2 (Homo sapiens), … | AlphaScreen GST-Six1/His-Eya2 binding, biochemical; hits give low values | activity change, % (no concentration beside the values) | actives 0.56% (n = 360,000); in the data active means activity change below about -65%; inconclusive means mostly about -30% to -63%; further: on the % scale 0 is the no-effect control and ±100 the full control effect
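Homogeneous AlphaScreen proximity assay pairing GST-Six1 with His-tagged Eya2 (added as 5X mix: 250 nM and 500 nM) in 50 mM Tris pH 8.0, 300 mM NaCl, 1 mM TCEP. Glutathione donor and nickel acceptor beads; 1 h, 37 °C, dark.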
G9a block = qHTS Assay for Inhibitors of Histone Lysine Methyltransferase G9a; Potency, µM (titrated, usually from 102 µM), inactives show at the top dose activity, negative = inhibition, most hits filed as inhibitors; actives 8.8% (n = 350,000); Histone-lysine N-methyltransferase EHMT2 (Homo sapiens), Q96KQ7; AID 504332, 2011; G9a H3K9 monomethylation, AlphaScreen, 2 h; further: potency means the concentration at half of the fitted maximal effect; on the % scale 0 is the no-effect control and ±100 the full control effect; nearly all actives have a fitted effect of over 75% in size
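G9a (20 nM) preincubated 15 min RT with compounds, then 500 nM biotinylated H3K9 peptide and 20 uM SAM added; 2 h RT reaction. Monomethyl-H3K9 product detected by AlphaScreen with anti-H3K9me1 antibody, streptavidin donor and anti-rabbit IgG acceptor beads.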
BAZ2B block = qHTS Assay for Inhibitors of BAZ2B; Bromodomain adjacent to zinc finger domain protein 2B (Homo sapiens), Q9UIF8; AlphaScreen BAZ2B-H3K14Ac peptide displacement; Potency, µM (titrated, usually from 114 µM), for the others: at the top dose activity change, negative = inhibition, usual class: inhibitors; actives 4.4% (n = 360,000); AID 504333, 2011; further: potency means the concentration at half of the fitted maximal effect; on the % scale 0 is the no-effect control and ±100 the full control effect; nearly all actives have a fitted effect of over 60% in size
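Complex of BAZ2B and biotin-H3K14Ac (50 nM apiece) forms over 30 min at RT, then faces library compounds up to 110 uM for another 30 min; AlphaScreen beads added, 20 min dark incubation, luminescence read.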
JMJD2A Tudor = qHTS Assay for Inhibitors of JMJD2A-Tudor Domain; Potency, µM (doses to about 114 µM), inactives show at the top dose activity change, negative = inhibition, most hits filed as inhibitors; AlphaScreen JMJD2A-Tudor / H3K4me3 peptide binding; Lysine-specific demethylase 4A (Homo sapiens), O75164; actives 4.4% (n = 390,000); further: potency means the concentration at half of the fitted maximal effect; on the % scale 0 is the no-effect control and ±100 the full control effect; nearly all actives have a fitted effect of over 50% in size
The depositor's hits bear a star; ? = inconclusive; nt = not tested or not shown; [ ] = another dose, or the depositor's remark. Rows were chosen to be rich in hits. Some 10% of all compounds tested hit in one or more screens of this group. Unless noted, the call rests on the fitted dose curve; in most records, active means well fitted inhibition curve with a large enough effect; inconclusive means small, poorly fitted or top-dose-only effect; inactive means no such curve, though single readings can be large or run the other way.

SMILES	CtBP-E1A blk	HP1b binding inh	Six1-Eya2 inh	G9a block	BAZ2B block	JMJD2A Tudor
Cc1ccc(-n2ncc3c(N4CCC(C)CC4)ncnc32)cc1C	nt	80.2%	nt	23.1%[59 µM]	50.0%	26.3%
Cn1c2c(c(=O)n(C)c1=O)C(c1ccc(F)cc1)C(C#N)=C(N)O2 (stereo not given)	-6.7	19.7%	-0.4	44.7µM*	-14.9%	-6.5%
COc1ccc(C)c2sc(N(CCN(C)C)C(=O)/C=C/c3cccs3)nc12	6.0	2.7%	-6.1	nt	35.5µM*	?
COC(=O)c1ccc(NC(=O)CC2Nc3cc(C)c(C)cc3NC2=O)cc1 (stereo not given)	nt	6.0%	nt	-10.7%[59 µM]	-2.2%	-10.7%
Cc1cc(C)nc(NS(=O)(=O)c2ccc(NC(=O)c3cc(-c4ccccc4)nc4ccccc34)cc2)n1	4.6	9.7%	-12.5	?	-34.0%	-28.6%
O=[N+]([O-])c1ccc(Sc2n[nH]c(-c3ccccc3)n2)nc1	2.0	32.6%	0.1	?	-3.7%	56.2µM*
O=C(NC1(C(F)(F)F)C(=O)Nc2c1c(=O)[nH]c(=O)n2-c1ccccc1)c1ccccc1 (stereo not given)	nt	26.9%	nt	-35.3%[59 µM]	-1.3%	-5.2%
O=C(N/N=C/c1c(O)ccc2ccccc12)Nc1ccccc1	nt	40.7%	-1.5	nt	nt	-30.0%
CN(C)NC(=S)Nc1ccc(Cl)cc1	-0.7	1.9%	5.4	6.2%[59 µM]	-23.4%	-5.6%
CCO/C(C)=N/n1c2nc3ccccc3nc2c2c(=O)n(C3CCCC3)c(C)nc21	8.0	30.1%	6.1	56.2µM*	-4.3%	3.4%
O=C(Nc1ccc(Cl)cc1)N(CCCN1CCOCC1)Cc1cccs1	2.3	16.8%	4.3	9.2%	-3.6%	-28.4%
COc1ccc(OC)c(/C=C2\SC(N3CCCC(C)C3)=NC2=O)c1 (stereo not given)	0.0	45.7%	-5.9	28.2µM*	-4.4%	7.5%
C=CCn1c(SCC(=O)Nc2ccc(N(C)C)cc2)nnc1-c1cccc(C)c1	-27.6	-57.8%	-22.7	7.94µM*	44.7µM*	50.1µM*
C[C@@H]1CN([C@@H](C)CO)C(=O)CCCn2nncc2CO[C@@H]1CN(C)C(=O)Nc1ccc(-c2cccs2)cc1	1.4	nt	-0.6	nt	nt	nt
CC(C)=NNc1nc2c(c(=O)[nH]c(=O)n2C)n1CCc1ccccc1	-28.7	?	?	44.7µM*	?	-33.1%
Cc1cc(C(=O)OCC(=O)N2CCOCC2)c2ccccc2n1	-1.5	?	1.7	0.1%[59 µM]	6.8%	35.5µM*
Cc1ccc(O)c(C2=NNC(c3ccc(Cl)cc3)C2)c1 (stereo not given)	-12.3	33.3%	-0.5	nt	?	-33.8%
CCc1nc2nc(C)cc(Nc3ccc(OC)cc3)n2n1	nt	-1.3%	nt	-11.9%[59 µM]	-10.6%	-22.9%
O=C1Nc2cc(C(F)(F)F)ccc2N2CCCCC12 (stereo not given)	-0.9	49.4%	0.3	50.1µM*	-14.3%	0.3%
COc1cc(OC)c(C(=O)Nc2ccc(S(=O)(=O)N3CCCCC3)cc2)cc1OC	-2.5	13.4%	-8.4	1.4%[0.501 µM]	7.3%	-13.8%
Cc1cc(Cl)ccc1Nc1ncnc2onc(C)c12	nt	30.4%	nt	3.1%[59 µM]	13.9%[57.1 µM]	4.2%
Cc1cc(C)c2c(n1)sc1c(-c3ccccc3)c(C#N)c(N)nc12	1.5	25.7%	4.0	7.94µM*	27.2%	?
CCOC(=O)c1ccc(NC(=O)c2nc[nH]c2C(=O)N[C@@H](C)CO)cc1	-7.0	nt	-2.8	nt	nt	nt
CCc1cccc(CC)c1NC(=S)NCCc1ccc(O)c(O)c1	-14.1	-14.5%	-9.9	?	nt	?
O=C1Cc2cc(S(=O)(=O)N3CCN(c4ccc(F)cc4)CC3)ccc2N1	nt	nt	nt	nt	nt	-26.2%[229 µM]
SMILES	CtBP-E1A blk	HP1b binding inh	Six1-Eya2 inh	G9a block	BAZ2B block	JMJD2A Tudor
CCOC(=O)Cc1ccc(Nc2nc3cc(-c4sccc4C)sc3c(=O)n2C)cc1	1.2	nt	1.8	nt	nt	nt
Oc1ccc(NCc2ccc(OCc3ccccc3Cl)cc2)cc1	nt	?	nt	3.16µM*	?	50.1µM*
Cc1ccc(NC(=O)C(OC(=O)c2ccc(O)cc2)c2ccccc2)cc1Cl (stereo not given)	nt	56.4%	0.3	70.8µM*	-7.9%	-12.4%
COc1ccc(NC(=O)C2COc3ccccc3C2)cc1Cl (stereo not given)	nt	20.6%[57 µM]	nt	-5.6%[59 µM]	-0.3%	-10.5%
CN(C(=O)c1ccc(NC(=O)Cc2ccc(NC(=O)C3CCCN(S(=O)(=O)c4cccc([N+](=O)[O-])c4)C3)cc2)cc1)C1CCCC1 (stereo not given)	-29.0	26.9%	-5.9	nt	nt	-20.9%
CCN(CC)S(=O)(=O)c1cccc(NC(=O)C2CC(=O)N(c3ccc4c(c3)OCCO4)C2)c1 (stereo not given)	-4.0	-12.6%	-1.7	50.1µM*	-2.6%	-21.3%
S=C(c1ccc(-c2cccc(Cl)c2)o1)N1CCOCC1	?	35.5µM*	?	?	44.7µM*	50.1µM*
Brc1cccc(CNc2nc3ccccc3n2CCN2CCCCC2)c1	-11.8	16.5%	-14.9	?	-29.8%	-32.6%
COc1ccccc1CCNC(=O)Cn1c(=O)oc2ccccc21	-3.3	12.9%	4.1	39.8µM*	79.4µM*	-16.4%
Brc1ccc(CNc2nc3ccccc3n2CCN2CCCCC2)cc1	-8.5	27.2%	-22.7	44.7µM*	?	-23.8%
C/C(=N/NC(=O)CNC(=O)Cc1ccccc1)c1ccc(Cl)cc1	1.5	23.5%	5.7	23.3%	-15.3%	-16.6%
CN(C)c1ccc(CN(Cc2ccco2)C(=O)COc2ccc(F)cc2)cc1	nt	?	nt	15.8µM*	28.2µM*	44.7µM*
COc1ccc(-c2cc3ccccc3[nH]2)cc1	0.7	?	-6.1	nt	-21.4%	7.08µM*
O=C(C[C@H]1C(=O)N(CCc2ccccc2)C[C@@H]1c1ccccc1)Nc1ccccc1	2.2	nt	-0.1	nt	nt	nt
O=C(Cn1cc(SCc2ccccc2Cl)c2ccccc21)N1CCCCCC1	nt	40.3%	nt	-2.8%[59 µM]	-23.3%	0.4%
CCN1CCN(CC(=O)Nc2cc(S(=O)(=O)N3CCCCC3)ccc2Cl)CC1	-1.1	?	6.6	nt	nt	22.4µM*
COc1ccc(NC(=O)CCN2C(=O)c3ccccc3C2=O)c(OC)c1	-5.1	4.6%	16.7	8.2%	4.5%	-16.8%
